Results on 24 compounds are retold here after PubChem BioAssay (EPA / NIEHS).

In general, AC50 refers to the concentration at which the activity in the assay is half-maximal.

SMILES strings stand for the structures. Calls of active or inactive are those of the source. How the source made its calls: active means hit-call score of the fitted dose curve at least 0.9, where 1 is the maximum; inactive means score below 0.9.

Common to all, as to conditions: mRNA level, 48 h; actives raise or lower the signal
Read-out in experiment [1]: Peroxisomal acyl-coenzyme A oxidase 1 (ACOX1) gene, ACOX1 (gene 51)
The experiment can be described thus: LTEA_HepaRG_ACOX1: Life Technologies and Expression Analysis (LTEA) Assay for Peroxisomal acyl-coenzyme A oxidase 1 (ACOX1) gene using HepaRG (AID 2283467). An outline of the steps: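 HepaRG cells, plated 48 h then switched to serum-free induction medium, were exposed in duplicate for 48 h to 8-point half-log concentrations up to 100 uM in 0.5% DMSO. ACOX1 mRNA was measured by qRT-PCR, normalized to ACTB/GAPDH/POLR2A, and fitted bidirectionally versus DMSO.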

Read-out in experiment [2]: Alkaline Phosphatase, Placental (ALPP) gene, ALPP (gene 250)
The experiment can be described thus: LTEA_HepaRG_ALPP: Life Technologies and Expression Analysis (LTEA) Assay for Alkaline Phosphatase, Placental (ALPP) gene using HepaRG (AID 2283468).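 On AC50: differentiated human HepaRG liver cells in serum-free induction medium.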 An outline of the steps: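 ALPP transcript level, measured by qRT-PCR and normalized to three housekeeping genes (ACTB, GAPDH, POLR2A), after 48 h dosing of differentiated HepaRG in serum-free induction medium. Top concentration 100 uM with half-log dilutions (8 points, 0.5% DMSO, duplicates); bidirectional fitting relative to DMSO.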

Read-out in experiment [3]: Bcl-2 (BAD) gene, BAD (gene 572)
The experiment can be described thus: LTEA_HepaRG_BAD: Life Technologies and Expression Analysis (LTEA) Assay for Bcl-2 (BAD) gene using HepaRG (AID 2283469). The procedure, abridged: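 Differentiated HepaRG cells were exposed in duplicate in 0.5% DMSO for 48 h to eight-point half-log concentrations up to 100 uM. BAD mRNA was measured by Fluidigm TaqMan qRT-PCR, normalized to ACTB, GAPDH and POLR2A, and fitted bidirectionally against DMSO.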

Read-out in experiment [4]: Bcl-2 (BAX) gene, BAX (gene 581)
The experiment can be described thus: LTEA_HepaRG_BAX: Life Technologies and Expression Analysis (LTEA) Assay for Bcl-2 (BAX) gene using HepaRG (AID 2283470). The procedure, abridged: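 HepaRG (human liver), 48 h exposure, duplicate wells. 8-pt curve, half-log from 100 uM, 0.5% DMSO. BAX transcript by TaqMan qRT-PCR; ACTB/GAPDH/POLR2A normalization; gain or loss vs DMSO baseline.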

Read-out in experiment [5]: adenosine kinase (ADK) gene, ADK (gene 132)
In words: LTEA_HepaRG_ADK: Life Technologies and Expression Analysis (LTEA) Assay for adenosine kinase (ADK) gene using HepaRG (AID 2283471). The procedure, abridged: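 Differentiated HepaRG cells dosed 48 h in serum-free induction medium, 0.5% DMSO vehicle, eight half-log concentrations from 100 uM, in duplicate. ADK mRNA by TaqMan qRT-PCR normalised to ACTB, GAPDH, POLR2A; bidirectional fit versus DMSO.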

Read-out in experiment [6]: Alpha-fetoprotein (AFP) gene, AFP (gene 174)
In words: LTEA_HepaRG_AFP: Life Technologies and Expression Analysis (LTEA) Assay for Alpha-fetoprotein (AFP) gene using HepaRG (AID 2283472). The procedure, abridged: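 HepaRG, single lot; 48 h post-plating -> serum-free induction medium; cpd 8-pt, 100 uM top, half-log, 0.5% DMSO, duplicate, 48 h. RNA -> qRT-PCR AFP, norm ACTB/GAPDH/POLR2A. Bidirectional fit vs DMSO.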

Read-out in the next experiment: BCL2L11 (gene 10018)
In words: LTEA_HepaRG_BCL2L11: Life Technologies and Expression Analysis (LTEA) Assay for Bcl-2 (BCL2L11) gene using HepaRG (AID 2283473). An outline of the steps:
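BCL2L11 transcript levels are measured by Fluidigm qRT-PCR, normalized to three housekeeping genes. HepaRG cultures were plated 48 h, then treated 48 h with test chemical (top 100 uM, half-log, 0.5% DMSO vehicle); curves were fitted bidirectionally against DMSO.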

Read-out in experiment [7]: Apolipoprotein A-V (APOA5) gene, APOA5 (gene 116519)
The experiment can be described thus: LTEA_HepaRG_APOA5: Life Technologies and Expression Analysis (LTEA) Assay for Apolipoprotein A-V (APOA5) gene using HepaRG (AID 2283474). The procedure, abridged:
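APOA5 transcript levels were quantified by qRT-PCR, normalized to three housekeeping genes, after 48 h chemical treatment of HepaRG cells (8 points, 100 uM maximum, half-log steps, 0.5% DMSO). Curves fitted in both directions against vehicle.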

Read-out in experiment [8]: Apoptosis regulator Bcl-2 (Homo sapiens) (UniProt P10415)
The experiment can be described thus: LTEA_HepaRG_BCL2: Life Technologies and Expression Analysis (LTEA) Assay for Bcl-2 gene using HepaRG (AID 2283475). An outline of the steps:
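HepaRG, plated 48 h then switched to serum-free induction medium; dosed 48 h, 8 conc. (max 100 uM, half-log steps), duplicate, 0.5% DMSO. Lysis in RLT, RNA isolated, TaqMan qRT-PCR for BCL2; ACTB/GAPDH/POLR2A normalisation; bidirectional fit vs DMSO.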

Read-out in experiment [9]: Bcl-2 (BID) gene, BID (gene 637)
The experiment can be described thus: LTEA_HepaRG_BID: Life Technologies and Expression Analysis (LTEA) Assay for Bcl-2 (BID) gene using HepaRG (AID 2283476). An outline of the steps:
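Transcript levels of BID, measured by qRT-PCR and normalized to three housekeeping genes, were fitted bidirectionally against DMSO controls. Cells were HepaRG, dosed 48 h at up to 100 uM.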

Chain of Apoptosis regulator Bcl-2 (Homo sapiens) (P10415 whole entry, looked up): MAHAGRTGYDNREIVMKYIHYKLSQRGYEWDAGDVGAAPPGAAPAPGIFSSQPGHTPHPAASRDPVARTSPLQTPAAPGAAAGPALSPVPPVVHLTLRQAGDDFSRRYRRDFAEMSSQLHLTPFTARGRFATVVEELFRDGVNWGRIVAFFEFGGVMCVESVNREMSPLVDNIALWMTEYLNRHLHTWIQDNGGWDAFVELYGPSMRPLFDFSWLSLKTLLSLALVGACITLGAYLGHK

For `Cc1c(C(=O)O)c(O)cc2c1C(=O)c1c(O)c([C@@H]3O[C@H](CO)[C@@H](O)[C@H](O)[C@H]3O)c(O)c(O)c1C2=O`, the compound was called inactive in experiment [1], in [2], in experiment [3], in experiment [4], in experiment [5] and in experiment [6]. Moreover, the result (in the experiment with BCL2L11 (gene 10018); in [7]; in experiment [8]; in experiment [9]) was inactive.
`Clc1cc(Cl)c(Cl)cc1Cl`: the call in experiment [1], in experiment [2], in experiment [3], in [4], in experiment [5] and in experiment [6] was inactive. Moreover, the compound was called inactive (in the experiment with BCL2L11 (gene 10018); in experiment [9]).
Turning to `CCCCCCCCCCCCCCCCCC(=O)O`, the result in [1], in experiment [2], in experiment [3], in experiment [4], in experiment [5] and in experiment [6] was inactive. Moreover, the compound was called inactive (with BCL2L11 (gene 10018); in experiment [7]; in experiment [9]).
For `CCCCCCCCCCCCCCCC`, the compound was classed as inactive in [1], in experiment [2], in [3], in experiment [4], in [5] and in [6]. The compound was classed as inactive (with BCL2L11 (gene 10018); in experiment [9]).
On to `O=C(O)Cc1ccccc1Nc1c(Cl)cccc1Cl`, for which the outcome (in experiment [1]; in experiment [2]; in experiment [3]; in experiment [4]; in [5]; with BCL2L11 (gene 10018)) was inactive. The outcome in experiment [7], in [8] and in experiment [9] was inactive. Also, the AC50 in [6] is 19.7 µM (active).
Take `Cc1ccc(C)c(C)c1`: the compound was classed as inactive in experiment [1], in [2], in experiment [3], in experiment [4], in [5] and in [6]. Moreover, the outcome (with BCL2L11 (gene 10018); in experiment [7]; in experiment [9]) was inactive.
With `Cc1nc(C)nc(N2C[C@@H](C)N(c3ccnc([C@@H](C)O)n3)[C@@H](C)C2)n1`, the compound was classed as inactive in experiment [1], in [2], in experiment [3], in experiment [4], in experiment [5] and in experiment [6]. The result (with BCL2L11 (gene 10018); in experiment [8]; in experiment [9]) was inactive.
For the compound `Cc1ccc(N(C)C)cc1`, the compound was classed as inactive (in experiment [1]; in experiment [2]; in [4]; in [5]; in [6]; with BCL2L11 (gene 10018)). For the same compound, the compound was classed as inactive in [7] and in experiment [9].
As to `O=C(OCCCCCOC(=O)c1ccccc1)c1ccccc1`, the AC50 in [2] is 1.46 µM (active); in [3] it was 1.95 µM (active); in experiment [4], 1.78 µM (active); in experiment [5], 1.57 µM (active); in [6] it was 0.77 µM (active); in the experiment with BCL2L11 (gene 10018), 2.45 µM (active). In addition, the AC50 in experiment [7] is 3.02 µM (active); in [9] it was 2.7 µM (active).
Regarding `Cc1cc(NC(=O)C(=O)O)cc(C)c1Oc1ccc(O)c2c1CCC2`, the call (in experiment [1]; in experiment [2]; in experiment [4]; in experiment [5]; with BCL2L11 (gene 10018); in experiment [9]) was inactive. The AC50 in experiment [6] was 9.92 µM (active).
Take `CC(CO)OC(C)CO` (stereo not drawn) (tested in a mixture with another compound): the call (in experiment [1]; in experiment [2]; in [4]; in experiment [5]; in experiment [6]; with BCL2L11 (gene 10018)) was inactive. The outcome in experiment [7], in experiment [8] and in experiment [9] was inactive.
In the case of `COc1cc(-c2nc(NC(=O)c3cc4cc(C)cc(C)c4n3CC(=O)O)sc2CCC2CCCCC2)c(OC)cc1Cl`, the AC50 was 8.11 µM (active) in experiment [1]; 15.6 µM (active) in experiment [5]; 6.7 µM (active) in [6]; 60.6 µM (active) with BCL2L11 (gene 10018); 20.1 µM (active) in [8]; 5.4 µM (active) in [9]. The compound was classed as inactive in experiment [2], in [4] and in experiment [7].
Take `CCCCCCCCCCCC(=O)OC`: the compound was called inactive (in experiment [1]; in experiment [2]; in experiment [4]; in experiment [5]; in [6]; with BCL2L11 (gene 10018)). In addition, the call in experiment [7], in experiment [8] and in experiment [9] was inactive.
Turning to `CCCCOC(=O)CCCCCCCCC(=O)OCCCC`, the result (in experiment [2]; in [3]; in experiment [4]; in experiment [5]; in [6]; with BCL2L11 (gene 10018)) was inactive. Moreover, the compound was called inactive in [7], in [8] and in experiment [9].
With `CCOc1ccc2c(c1)C(C)=CC(C)(C)N2`, the result in experiment [1], in experiment [2], in [4], in [5], in experiment [8] and in experiment [9] was inactive. Moreover, the AC50 in experiment [6] is 50 µM (active); in the experiment with BCL2L11 (gene 10018) it was 9.92 µM (active).
Regarding `C1CCC(SSC2CCCCC2)CC1`, the compound was classed as inactive (in experiment [2]; in experiment [3]; in experiment [4]; in [5]; in experiment [6]; with BCL2L11 (gene 10018)). Moreover, the compound was called inactive in experiment [7] and in experiment [9].
On to `Cc1cc(=O)[nH]c(=S)[nH]1`, for which the compound was called inactive (in experiment [2]; in experiment [3]; in experiment [4]; in [5]; in experiment [6]; in the experiment with BCL2L11 (gene 10018)). Moreover, the outcome in experiment [8] and in [9] was inactive.
As to `CCCCCC(=O)O`, the outcome (in [1]; in experiment [2]; in [4]; in experiment [5]; in [6]; in the experiment with BCL2L11 (gene 10018)) was inactive. For the same compound, the outcome in [7] and in experiment [9] was inactive.
Regarding `C=CCc1ccc(O)c(OC)c1`, the compound was called inactive (in [1]; in experiment [2]; in [4]; in experiment [5]; in [6]; with BCL2L11 (gene 10018)). For the same compound, the outcome in experiment [8] and in experiment [9] was inactive.
Turning to `CCOC(=O)CCC(=O)OCC`, the compound was called inactive (in [2]; in experiment [3]; in [4]; in experiment [6]; with BCL2L11 (gene 10018); in experiment [7]). Also, the call in [8] and in experiment [9] was inactive. Also, the AC50 in experiment [5] was 79.3 µM (active).
In the case of `Cc1ccc(C(C)C)c(O)c1`, the compound was classed as inactive (in [1]; in experiment [2]; in experiment [4]; in experiment [5]; in experiment [6]; in the experiment with BCL2L11 (gene 10018)). In addition, the compound was called inactive in experiment [9].
Consider `CNCc1cc(F)ccc1Oc1ccc(Cl)c(Cl)c1`, for which the AC50 in experiment [1] is 74.2 µM (active); in experiment [2] it was 81.8 µM (active); in experiment [8] it was 88.3 µM (active). For the same compound, the compound was classed as inactive (in experiment [4]; in experiment [5]; in experiment [6]; with BCL2L11 (gene 10018); in experiment [9]).
Turning to `CN1CCN(Cc2cc(-c3ccc4[nH]c(=O)oc4c3)co2)[C@@H](c2ccc(F)cc2)C1`, the AC50 was 50 µM (active) in [2] and 90.1 µM (active) in experiment [6]. For the same compound, the compound was called inactive (in experiment [3]; in experiment [4]; in experiment [5]; in the experiment with BCL2L11 (gene 10018); in [7]; in experiment [9]).
Turning to `Oc1ccc2ccccc2c1N=Nc1ccccc1`, the outcome in [2], in experiment [3], in [4], in experiment [5], in [7] and in experiment [9] was inactive. The results for the AC50 (in experiment [6]; in the experiment with BCL2L11 (gene 10018); in [8]) were 27.9 µM (active), 15.1 µM (active) and 31.5 µM (active), respectively.
